{"source": "PubChem BioAssay AID624449", "about": "(Southern Research Specialized Biocontainment Screening …, 2012)", "note": "Measured potencies and affinities stand elsewhere. Calls of active or inactive are those of the source. The rule behind the calls is not given here."}
{"test": "VEEV TC-83 cytopathic effect inhibition, confirmation, cell-based, TC-83 strain, set 6 (AID 624449)", "conditions": "VEEV TC-83 infected cells; series mostly up to 25 µM"}
{"smiles": "CCN1CCN(Cc2nc3ccc(C(=O)O)cc3c(=O)n2-c2ccccc2)CC1", "outcome": "inactive"}
{"smiles": "CCN1CCN(Cc2nc3ccc([N+](=O)[O-])cc3c(=O)n2C)CC1", "outcome": "inactive"}
{"smiles": "COc1ccccc1-n1c(CN2CCNCC2)nc2ccc([N+](=O)[O-])cc2c1=O", "outcome": "inactive"}
